This note sets out measurements from paper PMC7819943, “Rice protein-binding microarrays: a tool to detect cis-acting elements near promoter regions in rice”.

The full ranking holds about 39,000 sequences; the median of “fluorescence intensity (a.u.)” is about 4,300, and the highest 2% start at about 39,000. What follows is part of a selection rich in the highest values, with near analogues and random picks from the rest.

The target of this test is T1, OsSMF1 (Oryza sativa, UniProt Q6ZLB0 1-436).
T1 sequence: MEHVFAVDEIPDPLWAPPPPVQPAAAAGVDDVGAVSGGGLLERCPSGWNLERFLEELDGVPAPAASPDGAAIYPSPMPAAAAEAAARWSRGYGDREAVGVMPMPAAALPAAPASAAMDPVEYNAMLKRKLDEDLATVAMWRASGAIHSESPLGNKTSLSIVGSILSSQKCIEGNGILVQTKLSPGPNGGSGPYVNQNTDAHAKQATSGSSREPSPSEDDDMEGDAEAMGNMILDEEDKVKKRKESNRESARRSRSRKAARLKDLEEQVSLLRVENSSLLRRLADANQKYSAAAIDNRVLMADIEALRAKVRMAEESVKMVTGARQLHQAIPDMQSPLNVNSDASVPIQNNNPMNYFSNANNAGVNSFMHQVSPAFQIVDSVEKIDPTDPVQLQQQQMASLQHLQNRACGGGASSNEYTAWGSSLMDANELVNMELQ
The test is described as follows: protein-binding microarray (RPBM); PBS, 2% BSA, 51.3 ng/ul salmon testes DNA, 50 uM zinc acetate, 200 nM TF, 25 C, 1 h; high values mean tight binding. Particulars: protein: recombinant; tags: N-terminal polyhistidine and DsRed monomer fusion (pET32a); chain copies: 2; label: CyDye5-dUTP incorporated in the synthesized complementary strand; 3' TTTTT single-stranded linker to array surface; dsDNA, one strand shown. An outline of the steps:
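Transcription factors, each fused N-terminally to a polyhistidine tag and DsRed, were expressed in E. coli BL21-CodonPlus and purified on Ni–NTA. A custom Agilent array was made double-stranded by primer extension with Cy5-dUTP and blocked with 2% BSA. It was incubated with 200 nM protein in PBS, 2% BSA, salmon testes DNA and 50 µM zinc acetate at 25 °C for 1 h, then washed. The binding signal is per-feature fluorescence intensity (arbitrary units) read on an Axon 4000B scanner.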
On to “GGCGAGCGCGGCGGAGGAGCGGCGGCGGGCGAGCGCGGCGCGGAGTCACCTAGTGCAG”, for which the binding signal was 8450 fluorescence intensity (a.u.). For “GAAGAGGGGAGGGAGCTCCAAAAGGGCGAGAAAGTAAGCGCGGAGTCACCTAGTGCAG”, the binding signal is 39400 fluorescence intensity (a.u.). The same measure for “AAGTTATACTTAAAGTATTATAAATAATAAAGTAAGTCACCGGAGTCACCTAGTGCAG”: 34100 fluorescence intensity (a.u.). In the case of “CGACGCCGCCGAGATCGCCGTCACCCGAATCCTGCGACGCCGGAGTCACCTAGTGCAG”, the binding signal was 3580 fluorescence intensity (a.u.).

Regarding “ACATGCAAAGATGCCACATCATCATCCACTATCACTAATTCGGAGTCACCTAGTGCAG”, the binding signal is 17600 fluorescence intensity (a.u.). For “TTAGTTGTTCTTGTTCTCTTGGTTGGGACGTGGAGAGTTGCGGAGTCACCTAGTGCAG”, the binding signal was 3440 fluorescence intensity (a.u.). For the sequence “GATGCACCACTGCTGCGTCGCACGTTCCACCCCATTCCACCGGAGTCACCTAGTGCAG”, the binding signal was 3520 fluorescence intensity (a.u.).

As to “GTCTTTCTTCAATTGTTATTATTGTCATAAATCAGGAGAACGGAGTCACCTAGTGCAG”, the binding signal is 22600 fluorescence intensity (a.u.). Turning to “AATAGCTCTCTCCTCAGTCTCTCACGGCCTCATCACCACCCGGAGTCACCTAGTGCAG”, the binding signal was 3170 fluorescence intensity (a.u.). For “TCTTCCCGCTCGCCACGTCAGCGCCATGTGAGCAAAACTACGGAGTCACCTAGTGCAG”, the binding signal was 15500 fluorescence intensity (a.u.).

Take “TTCATAGAGAGGGCCGGCAACGGCCTAGGCACGCTGGTGTCGGAGTCACCTAGTGCAG”: the binding signal was 34700 fluorescence intensity (a.u.). The same measure for “TTTGCGATGCTGACTGGTCTGAGAGCCTTGATCCGATGGTCGGAGTCACCTAGTGCAG”: 44800 fluorescence intensity (a.u.); for “CTCCATTTTCTCCGGTTTTCGCCGCAGAGTAGGAGCTGAACGGAGTCACCTAGTGCAG”: 21400 fluorescence intensity (a.u.); for “CACAACTTTTGATTTCAGGACATATGTGTTCAGCTTTCCTCGGAGTCACCTAGTGCAG”: 3370 fluorescence intensity (a.u.).

Consider “GCAGGAGCAAAGCGCTTACTTTTGCCTCACACTGTATAGTCGGAGTCACCTAGTGCAG”, for which the binding signal was 45400 fluorescence intensity (a.u.). For the sequence “CAGGGAGCATTGAGATTCACTTTGTCACGATGGTAATATACGGAGTCACCTAGTGCAG”, the binding signal is 22600 fluorescence intensity (a.u.). For “TGGCGCCTCTCACCGCCACGTCGCCGCCGGCGAGGTGAAACGGAGTCACCTAGTGCAG”, the binding signal is 20800 fluorescence intensity (a.u.). As for “AAGTCTGCAGTTGCACTGGGAGTTGACAAAGAAGATGACGCGGAGTCACCTAGTGCAG”, the binding signal was 3550 fluorescence intensity (a.u.). On to “AATGTCCCATCTTTCGTGTGTAAGGCACGTTAGTCTCAGGCGGAGTCACCTAGTGCAG”, for which the binding signal was 4290 fluorescence intensity (a.u.).

Regarding “TGTATGTCGGGTTGTCGATGATCAAGCCAGTGACACGCTTCGGAGTCACCTAGTGCAG”, the binding signal is 4000 fluorescence intensity (a.u.).

On to “CGGCATTATATACTAAAGAAAATGGAGGGAGTAGGAATCACGGAGTCACCTAGTGCAG”, for which the binding signal is 28700 fluorescence intensity (a.u.).

For “AGTACTGGATGTGACACATCCTGGTACTACGAATCTGAACCGGAGTCACCTAGTGCAG”, the binding signal is 3910 fluorescence intensity (a.u.).

As for “CTTGGCCGTGGCCGCTGACATGGCATCACCTCATCCGCAACGGAGTCACCTAGTGCAG”, the binding signal was 4320 fluorescence intensity (a.u.). For “ATAAAGTAACACATACACAAAGCCACATCATCAATATTTTCGGAGTCACCTAGTGCAG” the value was 8990 fluorescence intensity (a.u.).

For “ATGGTGGTTGTGTCTTATATTTTGGAATGGAGGGACTTATCGGAGTCACCTAGTGCAG”, the binding signal was 21300 fluorescence intensity (a.u.). Turning to “GCTTCCCGCACGACACCTGTCCACACAAATCTTAGAGCAACGGAGTCACCTAGTGCAG”, the binding signal is 41400 fluorescence intensity (a.u.).

In the case of “CCGGCGGCAGTGGCCCGGCGGCGCCGCCACCTTCCGTGCCCGGAGTCACCTAGTGCAG”, the binding signal is 43700 fluorescence intensity (a.u.). Consider “GTAGTACCATGTATTAGATGGACTTCTCCACGTTTCTCTGCGGAGTCACCTAGTGCAG”, for which the binding signal was 4980 fluorescence intensity (a.u.). Take “CCTTTTCAATGTTCTTGTCATCACTGCTCGTGTCACCCGTCGGAGTCACCTAGTGCAG”: the binding signal was 5650 fluorescence intensity (a.u.). Take “GCAATCTTTGCCTTGGTCCTCTTGAAGTCTTTGGCGGTATCGGAGTCACCTAGTGCAG”: the binding signal was 27700 fluorescence intensity (a.u.). Turning to “CGGCCTATAAGTACTCCATCCCGCCGGCCGGCCGGTGACTCGGAGTCACCTAGTGCAG”, the binding signal is 3370 fluorescence intensity (a.u.). For “CGTCCCTTGGACGTCATCTTCTCCTCACGTGCATTGCCTCCGGAGTCACCTAGTGCAG” the value was 4360 fluorescence intensity (a.u.); for “CGCCGTCGACACGTGGGGCCCCTCCTCCCGCCGCCGCCGCCGGAGTCACCTAGTGCAG”, 9020 fluorescence intensity (a.u.); for “CGCGCGCGCCGCCGCCGGTCGGTAACGACGGCGACGATGACGGAGTCACCTAGTGCAG”, 65500 fluorescence intensity (a.u.).

Take “AGGCTCCCCTGAGTCGTGACGTGCACTCGAAAGTCGAAAGCGGAGTCACCTAGTGCAG”: the binding signal is 41100 fluorescence intensity (a.u.). The same measure for “CGGCCGTGTTAAGCCTCTTCCAAAGTCAGCTGAGTTGTGCCGGAGTCACCTAGTGCAG”: 5460 fluorescence intensity (a.u.). Take “GTTGCAGAGCAGCTCGCGCCGCGCGCGTACACTCGCTTTGCGGAGTCACCTAGTGCAG”: the binding signal was 6780 fluorescence intensity (a.u.). “TAGTACCAAAGTATTTGTGTGTCACTATGATGTCCTGCCTCGGAGTCACCTAGTGCAG”: the binding signal was 6010 fluorescence intensity (a.u.). “GTGTTTTGACGCATGCATGCCGTTGGTCATCAGTTAATCACGGAGTCACCTAGTGCAG”: the binding signal was 3480 fluorescence intensity (a.u.). “TGCAGCAGGAGATCGATCGATCGATCGATCCAACCGAATGCGGAGTCACCTAGTGCAG”: the binding signal was 3260 fluorescence intensity (a.u.). For the sequence “TCACATCCGAGCTGAGCTCCTGACACAGTGACACTACTGGCGGAGTCACCTAGTGCAG”, the binding signal is 4310 fluorescence intensity (a.u.). The same measure for “TCGATCGACATGGTGAATTGGCGATCGGGTTGGCTCGGCTCGGAGTCACCTAGTGCAG”: 3170 fluorescence intensity (a.u.); for “AAGAGAAAATTCAAGAAATATCATTACCAAAGTCCAAGAACGGAGTCACCTAGTGCAG”: 52800 fluorescence intensity (a.u.).
